Results as given in the supplement of paper PMC8728848.
The full list was thinned out, with the strongest signals kept by preference.

Key:
Experiment in all cases: glycan array binding signal (z-score within array); higher = stronger binding
Settings in all cases: glycan notation: IUPAC condensed, linker removed
Fuc(a1-2)Gal = biological target: Fuc(a1-2)Gal
Procedure, shortened: (§1)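 Glycan array data came from 3228 arrays in the Consortium for Functional Glycomics database, and only arrays with an available protein sequence were kept. Glycan names were put into IUPAC-condensed notation, and columns mapping to the same glycan were averaged. The binding signal is a within-array Z-score, averaged across arrays of one protein sequence run at different concentrations or buffers and across linkers. A negative Z-score can be read as non-binding.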

[1] = biological target: Fuc(a1-2)Gal(b1-3)GalNAc(a1-3)[Fuc(a1-2)]Gal(b1-4)GlcNAc
Procedure, shortened: as §1

[2] = biological target: Fuc(a1-2)Gal(b1-4)GlcNAc6S
Procedure, shortened: as §1

[3] = biological target: Fuc(a1-2)Gal3S(b1-4)GlcNAc
Procedure, shortened: as §1

Fuc(a1-2)Gal6S(b1-4)Glc = biological target: Fuc(a1-2)Gal6S(b1-4)Glc
Procedure, shortened: as §1

[4] = biological target: Fuc(a1-2)[Gal(a1-3)]Gal(b1-3)GlcNAc(b1-2)Man(a1-3)[Fuc(a1-2)[Gal(a1-3)]Gal(b1-3)GlcNAc(b1-2)Man(a1-6)]Man(b1-4)GlcNAc(b1-4)[Fuc(a1-6)]GlcNAc
Procedure, shortened: as §1

[5] = biological target: Fuc(a1-2)[GalNAc(a1-3)]Gal
Procedure, shortened: as §1

[6] = biological target: Fuc(a1-2)[GalNAc(a1-3)]Gal(b1-3)GlcNAc
Procedure, shortened: as §1

[7] = biological target: Fuc(a1-2)[GalNAc(b1-3)]Gal
Procedure, shortened: as §1

Gal(a1-3)Gal(b1-3)GlcNAc = biological target: Gal(a1-3)Gal(b1-3)GlcNAc
Procedure, shortened: as §1

[8] = biological target: Gal(a1-3)Gal(b1-3)GlcNAc(b1-3)GalNAc
Procedure, shortened: as §1

[9] = biological target: Gal(a1-3)Gal(b1-4)GlcNAc(b1-3)GalNAc
Procedure, shortened: as §1

[10] = biological target: Gal(a1-4)Gal(b1-4)GlcNAc(b1-3)Gal(b1-4)Glc
Procedure, shortened: as §1

[11] = biological target: Gal(b1-3)GlcNAc(a1-3)Gal(b1-4)GlcNAc
Procedure, shortened: as §1

[12] = biological target: Gal(b1-3)GlcNAc(b1-2)Man(a1-3)[Gal(b1-3)GlcNAc(b1-2)Man(a1-6)]Man(b1-4)GlcNAc(b1-4)GlcNAc
Procedure, shortened: as §1

[13] = biological target: Gal(b1-3)GlcNAc(b1-2)Man(a1-3)[Gal(b1-3)GlcNAc(b1-2)Man(a1-6)]Man(b1-4)GlcNAc(b1-4)[Fuc(a1-6)]GlcNAc
Procedure, shortened: as §1

[14] = biological target: Gal(b1-3)GlcNAc(b1-2)Man(a1-3)[GlcNAc(b1-4)][Gal(b1-3)GlcNAc(b1-2)Man(a1-6)]Man(b1-4)GlcNAc(b1-4)GlcNAc
Procedure, shortened: as §1

[15] = biological target: Gal(b1-3)GlcNAc(b1-2)[Gal(b1-3)GlcNAc(b1-6)]Man(a1-6)[Gal(b1-3)GlcNAc(b1-2)Man(a1-3)]Man(b1-4)GlcNAc(b1-4)GlcNAc
Procedure, shortened: as §1

[16] = biological target: Gal(b1-3)GlcNAc(b1-6)[Gal(b1-3)]GalNAc
Procedure, shortened: as §1

[17] = biological target: Gal(b1-4)GlcNAc(b1-2)[Gal(b1-4)GlcNAc(b1-4)]Man(a1-3)[Gal(b1-4)GlcNAc(b1-2)Man(a1-6)]Man(b1-4)GlcNAc(b1-4)GlcNAc
Procedure, shortened: as §1

[18] = biological target: Gal(b1-4)GlcNAc(b1-2)[Gal(b1-4)GlcNAc(b1-6)]Man(a1-6)[GlcNAc(b1-4)][Gal(b1-4)GlcNAc(b1-2)Man(a1-3)]Man(b1-4)GlcNAc(b1-4)GlcNAc
Procedure, shortened: as §1

[19] = biological target: Gal(b1-4)GlcNAc(b1-3)Gal(b1-4)GlcNAc
Procedure, shortened: as §1

[20] = biological target: Gal(b1-4)GlcNAc(b1-3)Gal(b1-4)GlcNAc(b1-2)Man(a1-3)[Gal(b1-4)GlcNAc(b1-3)Gal(b1-4)GlcNAc(b1-2)Man(a1-6)]Man(b1-4)GlcNAc(b1-4)GlcNAc
Procedure, shortened: as §1

[21] = biological target: Gal(b1-4)GlcNAc(b1-3)Gal(b1-4)GlcNAc(b1-2)[Gal(b1-4)GlcNAc(b1-3)Gal(b1-4)GlcNAc(b1-6)]Man(a1-6)[Gal(b1-4)GlcNAc(b1-3)Gal(b1-4)GlcNAc(b1-2)Man(a1-3)]Man(b1-4)GlcNAc(b1-4)GlcNAc
Procedure, shortened: as §1

[22] = biological target: Gal(b1-4)GlcNAc(b1-3)Gal(b1-4)GlcNAc(b1-3)Gal(b1-4)GlcNAc(b1-2)Man(a1-3)[Gal(b1-4)GlcNAc(b1-3)Gal(b1-4)GlcNAc(b1-3)Gal(b1-4)GlcNAc(b1-2)Man(a1-6)]Man(b1-4)GlcNAc(b1-4)[Fuc(a1-6)]GlcNAc
Procedure, shortened: as §1

[23] = biological target: Gal3S(b1-3)[Fuc(a1-4)]GlcNAc
Procedure, shortened: as §1

Gal3S(b1-4)Glc = biological target: Gal3S(b1-4)Glc
Procedure, shortened: as §1

GalNAc(b1-4)GlcNAc6S = biological target: GalNAc(b1-4)GlcNAc6S
Procedure, shortened: as §1

[24] = biological target: GlcA3S(b1-3)Gal(b1-4)GlcNAc(b1-3)Gal(b1-4)Glc
Procedure, shortened: as §1

[25] = biological target: GlcNAc(a1-4)Gal(b1-4)GlcNAc(b1-3)Gal(b1-4)GlcNAc(b1-3)Gal(b1-4)GlcNAc
Procedure, shortened: as §1

B1: Si Bti9 1b-HA (Solanum lycopersicum) (protein)
chain: MFESRPRSVLSLGVFVILVYLSSVPLPVNSQCNRGCDLALASFYVWRGSNLTLISEMFSTSIADIVSYNNRDNIPNQDSVIAGTRINIPFRCDCLNDGEVLGHAFPYRVKSGDTYDLVARNYSDLTTAQWMMKFNSYPENNIPNTVNLSVVVNCSCGNSDVSKDFGLFVTYPVRAEDNLTSVASAANVSEDIIRRYNPAAVSILDIGQGIIYIPGRDRNGNFPPLPTSTDGLSGGAKAPLFFNPAFLYKVVELKLAGRSRTSGYPYDVPDYAGYPYDVPDYALEVLFQ
- glycan array binding signal (z-score) (Fuc(a1-2)Gal): -0.051
- glycan array binding signal (z-score) [1]: 0.182
- glycan array binding signal (z-score) [2]: -0.271
- glycan array binding signal (z-score) [3]: -0.035
- glycan array binding signal (z-score) (Fuc(a1-2)Gal6S(b1-4)Glc): -0.028
- glycan array binding signal (z-score) [4]: 2.04
- glycan array binding signal (z-score) [5]: -0.349
- glycan array binding signal (z-score) [6]: -0.146
- glycan array binding signal (z-score) [7]: -0.405
- glycan array binding signal (z-score) (Gal(a1-3)Gal(b1-3)GlcNAc): 9.57
- glycan array binding signal (z-score) [8]: 0.207
- glycan array binding signal (z-score) [9]: -0.182
- glycan array binding signal (z-score) [10]: -0.274
- glycan array binding signal (z-score) [11]: -0.16
- glycan array binding signal (z-score) [12]: 3.24
- glycan array binding signal (z-score) [13]: 1.03
- glycan array binding signal (z-score) [14]: 3.72
- glycan array binding signal (z-score) [15]: 2.51
- glycan array binding signal (z-score) [16]: -0.205
- glycan array binding signal (z-score) [17]: -0.324
- glycan array binding signal (z-score) [18]: -0.363
- glycan array binding signal (z-score) [19]: -0.346
- glycan array binding signal (z-score) [20]: 3.44
- glycan array binding signal (z-score) [21]: 2.69
- glycan array binding signal (z-score) [22]: 0.042
- glycan array binding signal (z-score) [23]: -0.237
- glycan array binding signal (z-score) (Gal3S(b1-4)Glc): 2.57
- glycan array binding signal (z-score) (GalNAc(b1-4)GlcNAc6S): -0.204
- glycan array binding signal (z-score) [24]: -0.157
- glycan array binding signal (z-score) [25]: -0.231
